Screening data deposited in PubChem BioAssay by several laboratories.
NOD2 RIPK2 PPI – inhibitors of human NOD2-RIPK2 interaction; CHO BLA complementation NOD2-RIPK2, CCF4 ratio; O43353; actives 0.38% (n = 360,000); inhibition, % at 4.98 µM; AID 624267; in the data active = inhibition above about 21%;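 note: 0% = vehicle only and 100% = reference blocker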
HTR2A ag – activates the mouse 5-HT2A serotonin receptor. P35363. CHO-K1 mHTR2A beta-arrestin complementation, luminescence; percent of 30 µM serotonin response. activation, % at 7.6 µM. actives 0.66% (n = 360,000);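 active = activation above a run cutoff, the mean activation of all tested compounds plus 3 SD, cut at about 14% in these data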;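 note: 0% = plate median of compound wells and 100% = 30 µM serotonin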
Target sequence (P35363 whole entry, looked up): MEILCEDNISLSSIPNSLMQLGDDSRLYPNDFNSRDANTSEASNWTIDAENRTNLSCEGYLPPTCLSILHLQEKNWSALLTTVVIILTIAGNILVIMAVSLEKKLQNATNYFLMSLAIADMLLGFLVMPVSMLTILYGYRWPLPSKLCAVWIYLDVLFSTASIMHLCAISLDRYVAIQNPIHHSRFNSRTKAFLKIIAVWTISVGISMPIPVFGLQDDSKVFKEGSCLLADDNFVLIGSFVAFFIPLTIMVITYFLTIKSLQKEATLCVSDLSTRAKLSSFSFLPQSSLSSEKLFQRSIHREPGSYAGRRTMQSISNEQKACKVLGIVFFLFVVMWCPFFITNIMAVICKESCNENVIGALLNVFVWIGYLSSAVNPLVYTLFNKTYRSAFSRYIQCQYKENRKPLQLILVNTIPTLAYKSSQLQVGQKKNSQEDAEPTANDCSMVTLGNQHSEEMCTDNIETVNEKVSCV
TMEM16A inh – inhibitors of mouse TMEM16A calcium-activated chloride channel; HEK293 TMEM16A/YFP iodide influx fluorescence, ionomycin; normalized B-score (activity score, 25-100; higher = stronger inhibition) at 10 µM; actives 1.2% (n = 310,000); AID 588511;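 active = ratio plate-corrected score three or more library SD toward inhibition, starting fluorescence score within five deviations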;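 note: score derived from kinetic fluorescence span divided by baseline fluorescence per well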
TLR4-MyD88 BLA – blocks binding of human TLR4 to MyD88. O00206+Q99836. HeLa CL3-4 TLR4/MyD88 BLA complementation, FRET ratio. inhibition, % at 8.4 µM. actives 0.18% (n = 200,000). AID 861; in the data active = inhibition above about 25%;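 note: 0% = vehicle and 100% = reference inhibitor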
TLR9-MyD88 block – TLR9-MyD88 interaction inhibition; Q9NR96+Q99836; CHO BLA complementation TLR9-MyD88, CCF4 FRET ratio; inhibition, % at 4.98 µM; actives 0.21% (n = 340,000);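 active = inhibition above the mean over all tested compounds plus 3 SD, cut at about 21% in these data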;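 note: 0% = DMSO only wells and 100% = clavulanate BLA inhibitor control wells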
TMEM16A act – mouse TMEM16A channel activation, primary screen; Q8BHY3; HEK293 TMEM16A/YFP-H148Q/I152L, iodide quench fluorescence; active compounds read low; B-score at 10 µM; actives 0.3% (n = 340,000);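 active = fluorescence-ratio B-score plate-corrected deviation score at least 3 library SD below zero, with starting fluorescence score within 5 deviations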;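 note: channel opened by trigger with iodide after compound preincubation; score built on the fluorescence ratio of max minus min over baseline; more negative score means more quench and so TMEM16A activation or potentiation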
TMEM16A reconf – re-confirmation of mouse TMEM16A chloride channel inhibitors; shares compounds with TMEM16A inh; HEK293 TMEM16A/YFP-H148Q, iodide quench fluorescence; ionomycin added to raise cell calcium; inhibition, % at 10 µM; actives 39% (n = 2,300); AID 652189;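 active = mean duplicate percent inhibition, scaled so buffer wells are 0 and the reference blocker 100, over three buffer SD above buffer mean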
TMEM16A Ca cntr – counter-screen for TMEM16A inhibitors: effect on calcium mobilization; shares compounds with TMEM16A inh; TMEM16A/YFP HEK293, Fluo4 calcium mobilization; calcium response (% of ionomycin), % at 10 µM; actives 2% (n = 2,300); AID 652231;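 active = duplicate-averaged calcium signal over 20% of the ionomycin maximum, relative to buffer baseline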;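 note: each well's signal is peak minus trough fluorescence divided by its pre-addition baseline; 0% = buffer wells and 100% = ionomycin wells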
YFP-HEK293 quench – counter-screen for TMEM16A inhibitors: effect in parental YFP-HEK293 cells | shares compounds with TMEM16A inh | iodide YFP quench, ionomycin | YFP ratio F(max-min)/F0 at 10 µM | 2,300 tested, under 10 active | AID 652233;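 active = yellow fluorescent protein signal ratio exceeding the buffer control mean by over 5 SD of those controls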;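 note: ratio is mean of duplicate wells from kinetic YFP trace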
ClC-1 inh – rat ClC-1 inhibition, TMEM16A specificity screen; CHO ClC-1-YFP, iodide influx fluorescence quench; iodide control reads 0, buffer control 100; 2,300 tested, under 10 active; shares compounds with TMEM16A inh; ratio percent, % at 10 µM;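 active = duplicate-mean ratio percent above the mean of iodide-only control wells, which defines zero, plus 5 of their SD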;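 note: higher percent means stronger block of ClC-1 iodide influx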
* marks the source's active call; other numbers are inactive results. Only some compounds are listed: those with a hit (about 2.4% of all), similar ones and a draw of the others.

How did Cn1c(Cc2ccc3c(c2)OCO3)nnc1SCC(=O)NC1CCCC1 do in these assays?
TMEM16A inh: inactive; TLR4-MyD88 BLA: 6.6

Results for CCOC(=O)N1CCC(=C2c3ccc(Cl)cc3CCc3cccnc32)CC1 ?
NOD2 RIPK2 PPI: -5.4; HTR2A ag: -0.3; TMEM16A inh: 25*; TLR4-MyD88 BLA: 4.5; TLR9-MyD88 block: -5.1; TMEM16A act: inactive; TMEM16A reconf: inactive; TMEM16A Ca cntr: inactive; YFP-HEK293 quench: -1.12; ClC-1 inh: -15.5

What do the screens show for `CCCc1nc2c(sc3nc4c(cc32)COC(C)(C)C4)c(=O)n1CCN(C)C`?
NOD2 RIPK2 PPI: -11.7; HTR2A ag: -1.9; TMEM16A inh: inactive; TLR4-MyD88 BLA: 5.7; TLR9-MyD88 block: -6.0; TMEM16A act: inactive

How did CCOC(=O)c1sc(NC(=O)CSc2nc(C)cc(C)n2)c(C#N)c1C do in these assays?
NOD2 RIPK2 PPI: -12.3; HTR2A ag: 4.4; TMEM16A inh: inactive; TLR4-MyD88 BLA: 0.1; TLR9-MyD88 block: -5.3; TMEM16A act: inactive

How did O=S(=O)(c1ccccc1)N1CCN=C1SCc1c(F)cccc1Cl do in these assays?
NOD2 RIPK2 PPI: -9.4; HTR2A ag: -7.7; TMEM16A inh: 100*; TLR9-MyD88 block: 8.5; TMEM16A act: inactive; TMEM16A reconf: inactive; TMEM16A Ca cntr: inactive; YFP-HEK293 quench: -1.03; ClC-1 inh: -3.5

How did COC(=O)/C=C1/S/C(=N/NC(=O)c2ccc(OC)cc2)NC1=O do in these assays?
NOD2 RIPK2 PPI: 9.2; HTR2A ag: 6.0; TMEM16A inh: inactive; TLR9-MyD88 block: -11.8; TMEM16A act: inactive

What do the screens show for `COc1ccc(N2CCn3c2nc2c3c(=O)n(CCCc3ccccc3)c(=O)n2C)c(OC)c1`?
NOD2 RIPK2 PPI: -0.5; HTR2A ag: 5.9; TMEM16A inh: 100*; TLR4-MyD88 BLA: 6.3; TLR9-MyD88 block: -2.5; TMEM16A act: inactive; TMEM16A reconf: 22.5%*; TMEM16A Ca cntr: inactive; YFP-HEK293 quench: -1.2; ClC-1 inh: -13.5

Results for Cc1ccc(-c2csc(NC(=O)CSC3=NCCS3)n2)cc1 ?
NOD2 RIPK2 PPI: 1.9; HTR2A ag: 2.4; TMEM16A inh: 100*; TLR4-MyD88 BLA: 4.4; TLR9-MyD88 block: -10.6; TMEM16A act: inactive; TMEM16A reconf: 51.0%*; TMEM16A Ca cntr: inactive; YFP-HEK293 quench: -0.901; ClC-1 inh: -14.0

What do the screens show for `Cc1cccc(C)c1OCc1cc(C(=O)N2CCC(c3ccncc3)CC2)no1`?
NOD2 RIPK2 PPI: -2.8; HTR2A ag: 4.6; TMEM16A inh: 25*; TLR9-MyD88 block: 2.7; TMEM16A act: inactive; TMEM16A reconf: 21.0%*; TMEM16A Ca cntr: inactive; YFP-HEK293 quench: -1.03; ClC-1 inh: -21.5

Results for CCOC(=O)c1c(C)[nH]c(C(=O)C(C)Sc2ccc(Cl)cc2)c1C (configuration not stated) ?
NOD2 RIPK2 PPI: 2.5; HTR2A ag: 7.0; TMEM16A inh: 25*; TLR4-MyD88 BLA: -11.5; TLR9-MyD88 block: 3.1; TMEM16A act: inactive; TMEM16A reconf: 32.5%*; TMEM16A Ca cntr: inactive; YFP-HEK293 quench: -1.02; ClC-1 inh: -20.5

How did CN(C)c1nc(NCc2ccccc2)nc(Oc2ccc(=O)[nH]n2)n1 do in these assays?
NOD2 RIPK2 PPI: -1.8; HTR2A ag: -2.2; TMEM16A inh: inactive; TLR4-MyD88 BLA: -1.2; TLR9-MyD88 block: 7.7
